# Reference: PubChem BioAssay AID1159580 (chemical genetic matrix, 2015)
# The campaign covered roughly 5,500 compounds. About 2,000 (36%) were called active. Roughly 18% stayed inconclusive and do not appear here. The list shows a part of the results. Unmarked numbers belong to inactive results. Rule as the data show it: active = normalized growth mostly below about 0.91 (no sharp cut-off); inconclusive = no clear call, values can overlap the other calls; inactive = mostly above about 0.92.
# Assay: chemical genetic growth profiling, strain panel (AID 1159580);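 also: tested at 20 µM; growth read once vehicle control cultures reached saturation at 30 °C; 1 = growth at the plate median or of vehicle wells; lower values mean less growth of the strain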
# Conditions: S. cerevisiae deletion strains, growth OD
# [1] = locus YAR019C, strain CDC15, active compounds read low
# [2] = locus YBL105C, strain PKC1, active compounds read low
# [3] = locus YBR135W, strain CKS1, active compounds read low
# [4] = locus YBR136W, strain MEC1, active compounds read low
# [5] = locus YBR160W, strain CDC28, active compounds read low
# [6] = locus YDL017W, strain CDC7, active compounds read low
# [7] = locus YDL028C, strain MPS1, active compounds read low
# [8] = locus YDL101C, strain DUN1, active compounds read low
# [9] = locus YDL108W, strain KIN28, active compounds read low
# [10] = locus YDL132W, strain cdc53, active compounds read low
# [11] = locus YDL214C, strain PRR2, active compounds read low
# [12] = locus YDR052C, strain DBF4, active compounds read low
# [13] = locus YDR054C, strain cdc34, active compounds read low
# [14] = locus YDR226W, strain ADK1, active compounds read low
# [15] = locus YDR477W, strain SNF1, active compounds read low
# [16] = locus YER123W, strain YCK3, active compounds read low
# [17] = locus YER133W, strain GLC7, active compounds read low
# [18] = locus YFL009W, strain cdc4, active compounds read low
# [19] = locus YFL029C, strain CAK1, active compounds read low
# [20] = locus YFR003C, strain YPI1, active compounds read low
# [21] = locus YFR019W, strain FAB1, active compounds read low
# [22] = locus YFR028C, strain CDC14, active compounds read low
# [23] = locus YGR040W, strain KSS1, active compounds read low
# [24] = locus YGR052W, strain FMP48, active compounds read low
# [25] = locus YGR092W, strain DBF2, active compounds read low
# [26] = locus YHR030C, strain SLT2, active compounds read low
# [27] = locus YHR079C, strain IRE1, active compounds read low
# [28] = locus YHR082C, strain KSP1, active compounds read low
# [29] = locus YHR205W, strain SCH9, active compounds read low
# [30] = locus YIL147C, strain SLN1, active compounds read low
# [31] = locus YJL095W, strain BCK1, active compounds read low
# [32] = locus YJL128C, strain PBS2, active compounds read low
# [33] = locus YJL157C, strain FAR1, active compounds read low
# [34] = locus YJR016C, strain ILV3, active compounds read low
# [35] = locus YJR066W, strain TOR1 (second series), active compounds read low
# [36] = locus YJR066W, strain TOR1, active compounds read low
# [37] = locus YKL048C, strain ELM1, active compounds read low
# [38] = locus YKL067W, strain YNK1, active compounds read low
# [39] = locus YKL101W, strain HSL1, active compounds read low
# [40] = locus YKL193C, strain SDS22, active compounds read low
# [41] = locus YKL203C, strain TOR2, active compounds read low
# [42] = locus YLR113W, strain HOG1, active compounds read low
# [43] = locus YLR133W, strain CKI1, active compounds read low
# [44] = locus YLR403W, strain SFP1, active compounds read low
# [45] = locus YML070W, strain DAK1, active compounds read low
# [46] = locus YMR001C, strain CDC5, active compounds read low
# [47] = locus YMR205C, strain PFK2 (second series), active compounds read low
# [48] = locus YMR277W, strain FCP1, active compounds read low
# [49] = locus YNL006W, strain LST8, active compounds read low
# [50] = locus YNL020C, strain ARK1, active compounds read low
# [51] = locus YNL161W, strain CBK1, active compounds read low
# [52] = locus YNL183C, strain NPR1, active compounds read low
# [53] = locus YNL207W, strain RIO2, active compounds read low
# [54] = locus YNL222W, strain SSU72, active compounds read low
# [55] = locus YNL307C, strain MCK1 (second series), active compounds read low
# [56] = locus YOL078W, strain AVO1, active compounds read low
# [57] = locus YOL136C, strain PFK27, active compounds read low
# [58] = locus YOR061W, strain CKA2, active compounds read low
# [59] = locus YOR119C, strain RIO1, active compounds read low
# [60] = locus YOR231W, strain MKK1, active compounds read low
# [61] = locus YOR329C, strain SCD5, active compounds read low
# [62] = locus YPL031C, strain PHO85, active compounds read low
# [63] = locus YPL153C, strain RAD53, active compounds read low
# [64] = locus YPL204W, strain HRR25, active compounds read low
# [65] = locus YPL209C, strain IPL1, active compounds read low
# [66] = locus YPL256C, strain CLN2, active compounds read low
# [67] = locus YPR025C, strain CCL1, active compounds read low
# [68] = locus YPR106W, strain ISR1, active compounds read low
# [69] = locus YPR111W, strain DBF20, active compounds read low
# [70] = strain NNK1, active compounds read low
# [71] = strain TSCII, active compounds read low
smiles,measurement,setting,value
CCOC(=O)C(O)(c1ccc(NC(=O)Nc2ccc(Cl)cc2)cc1)C(F)(F)F (stereo not given),normalized growth,[1],0.993
same,normalized growth,[2],0.985
same,normalized growth,[3],0.997
same,normalized growth,[4],0.985
same,normalized growth,[5],0.99
same,normalized growth,[6],0.989
same,normalized growth,[7],0.987
same,normalized growth,[8],0.982
same,normalized growth,[9],0.986
same,normalized growth,[10],0.993
same,normalized growth,[11],1.03
same,normalized growth,[12],0.984
same,normalized growth,[13],0.986
same,normalized growth,[14],0.993
same,normalized growth,[15],1.01
same,normalized growth,[16],1.01
same,normalized growth,[17],1
same,normalized growth,[18],0.997
same,normalized growth,[19],0.99
same,normalized growth,[20],0.988
same,normalized growth,[21],0.988
same,normalized growth,[22],0.992
same,normalized growth,[23],0.999
same,normalized growth,[24],0.991
same,normalized growth,[25],0.924
same,normalized growth,[26],1.06
same,normalized growth,[27],1.04
same,normalized growth,[28],1.05
same,normalized growth,[29],0.935
same,normalized growth,[30],0.981
same,normalized growth,[31],0.915
same,normalized growth,[32],0.956
same,normalized growth,[33],1
same,normalized growth,[34],0.994
same,normalized growth,[35],0.977
same,normalized growth,[36],1.03
same,normalized growth,[37],1.01
same,normalized growth,[38],0.994
same,normalized growth,[39],0.975
same,normalized growth,[40],0.987
same,normalized growth,[41],1.04
same,normalized growth,[42],0.963
same,normalized growth,[43],1.01
same,normalized growth,[44],0.973
same,normalized growth,[45],0.992
same,normalized growth,[46],0.983
same,normalized growth,[47],0.991
same,normalized growth,[48],0.999
same,normalized growth,[49],1.01
same,normalized growth,[50],1
same,normalized growth,[51],0.998
same,normalized growth,[52],1.01
same,normalized growth,[53],0.983
same,normalized growth,[54],0.979
same,normalized growth,[55],0.924
same,normalized growth,[56],0.982
same,normalized growth,[57],0.992
same,normalized growth,[58],1
same,normalized growth,[59],1.08
same,normalized growth,[60],0.986
same,normalized growth,[61],0.992
same,normalized growth,[62],0.987
same,normalized growth,[63],1.03
same,normalized growth,[64],1
same,normalized growth,[65],0.996
same,normalized growth,[66],1.11
same,normalized growth,[67],0.99
same,normalized growth,[68],0.992
same,normalized growth,[69],0.986
same,normalized growth,[70],0.998
same,normalized growth,[71],0.993
CCOC(=O)C(NC(C)=O)(Nc1ccc(F)c(Cl)c1)C(F)(F)F (stereo not given),normalized growth,[1],0.992
same,normalized growth,[2],0.995
same,normalized growth,[3],0.983
same,normalized growth,[4],0.997
same,normalized growth,[5],0.991
same,normalized growth,[6],0.992
same,normalized growth,[7],0.995
same,normalized growth,[8],0.982
same,normalized growth,[9],0.997
same,normalized growth,[10],0.991
same,normalized growth,[11],1.01
same,normalized growth,[12],0.99
same,normalized growth,[13],0.997
same,normalized growth,[14],0.985
same,normalized growth,[15],1
same,normalized growth,[16],0.933
same,normalized growth,[17],0.994
same,normalized growth,[18],0.991
same,normalized growth,[19],0.994
same,normalized growth,[20],0.992
same,normalized growth,[21],0.973
same,normalized growth,[22],0.979
same,normalized growth,[23],0.988
same,normalized growth,[24],1.14
same,normalized growth,[25],0.97
same,normalized growth,[26],1.19 [resistant] (active)
same,normalized growth,[27],1.15
same,normalized growth,[28],1.14
same,normalized growth,[29],1.01
same,normalized growth,[30],0.99
same,normalized growth,[31],1.14
same,normalized growth,[32],0.963
same,normalized growth,[33],1.01
same,normalized growth,[34],0.998
same,normalized growth,[35],0.997
same,normalized growth,[36],1.18
same,normalized growth,[37],0.998
same,normalized growth,[38],1
same,normalized growth,[39],1.01
same,normalized growth,[40],0.979
same,normalized growth,[41],1.07
same,normalized growth,[42],1.11
same,normalized growth,[43],1.01
same,normalized growth,[44],1.01
same,normalized growth,[45],0.997
same,normalized growth,[46],0.984
same,normalized growth,[47],0.992
same,normalized growth,[48],0.988
same,normalized growth,[49],0.988
same,normalized growth,[50],1.01
same,normalized growth,[51],0.986
same,normalized growth,[52],1.16
same,normalized growth,[53],1
same,normalized growth,[54],0.989
same,normalized growth,[55],1.01
same,normalized growth,[56],0.981
same,normalized growth,[57],0.999
same,normalized growth,[58],1
same,normalized growth,[59],1
same,normalized growth,[60],1.11
same,normalized growth,[61],0.991
same,normalized growth,[62],1
same,normalized growth,[63],0.993
same,normalized growth,[64],0.996
same,normalized growth,[65],0.988
same,normalized growth,[66],1.12
same,normalized growth,[67],0.986
same,normalized growth,[68],0.99
same,normalized growth,[69],0.997
same,normalized growth,[70],1.01
same,normalized growth,[71],0.986
CCOC(=N)c1ccc(F)c(Cl)c1,normalized growth,"locus YAL013W, strain DEP1, active compounds read low",1.01
same,normalized growth,"locus YBR229C, strain ROT2, active compounds read low",0.995
same,normalized growth,[8],0.992
same,normalized growth,"locus YDL134C, strain PPH21, active compounds read low",1.02
same,normalized growth,"locus YDR150W, strain NUM1, active compounds read low",1.01
same,normalized growth,"locus YEL061C, strain CIN8, active compounds read low",1.01
same,normalized growth,"locus YGR078C, strain PAC10, active compounds read low",1.02
same,normalized growth,"locus YGR229C, strain SMI1, active compounds read low",1.02
same,normalized growth,[26],1.02
same,normalized growth,"locus YHR087W, strain rtc3, active compounds read low",0.995
same,normalized growth,"locus YJR043C, strain POL32, active compounds read low",1.02
same,normalized growth,"locus YJR075W, strain HOC1, active compounds read low",1.01
same,normalized growth,"locus YLR039C, strain RIC1, active compounds read low",1.07
same,normalized growth,"locus YLR058C, strain SHM2 (second series), active compounds read low",1.01
same,normalized growth,"locus YLR085C, strain ARP6, active compounds read low",1.02
same,normalized growth,"locus YLR262C, strain YPT6, active compounds read low",1.06
same,normalized growth,"locus YML094W, strain GIM5, active compounds read low",0.981
same,normalized growth,"locus YMR219W, strain ESC1, active compounds read low",1.02
same,normalized growth,"locus YMR263W, strain SAP30, active compounds read low",1.06
same,normalized growth,"locus YMR307W, strain GAS1, active compounds read low",1.07
same,normalized growth,"locus YNL153C, strain GIM3, active compounds read low",0.999
same,normalized growth,"locus YNL298W, strain CLA4 (second series), active compounds read low",1.06
same,normalized growth,"locus YNL322C, strain KRE1, active compounds read low",1.01
same,normalized growth,"locus YNR030W, strain Alg12, active compounds read low",1.01
same,normalized growth,"locus YOL006C, strain TOP1, active compounds read low",1.06
same,normalized growth,"locus YPL055C, strain LGE1, active compounds read low",1.02
same,normalized growth,"locus YPL241C, strain CIN2, active compounds read low",0.923
same,normalized growth,"locus YPR135W, strain CTF4, active compounds read low",1.05
